The target in assay [1] is human Protein Tyrosine Phosphatase Receptor Type C (PTPRC), PTPRC (gene 5788) (UniProt P08575). The assay is described as follows: NVS_ENZ_hPTPRC: NovaScreen (NVS) Enzymatic Assay for human Protein Tyrosine Phosphatase Receptor Type C (PTPRC) (AID 2283212). The procedure, abridged:
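Yeast-extracted human PTPRC used in a cell-free colorimetric enzyme activity read-out, 1 h after dosing. Primary screen in duplicate at 25 uM; actives rerun in concentration-response up to 50 uM, DMSO as baseline.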

For assay [2], the target named is human Protein Tyrosine Phosphatase Receptor Type B (PTPRB), PTPRB (gene 5787) (UniProt P23467). Kind of assay: NVS_ENZ_hPTPRB: NovaScreen (NVS) Enzymatic Assay for human Protein Tyrosine Phosphatase Receptor Type B (PTPRB) (AID 2283211). As to the method: (§1) NVS_ENZ_hPTPRB is a biochemical, single-readout assay that uses extracted gene-proteins in a cell-free assay. Measurements were taken 1 hour after chemical dosing in a 384-well plate.NVS_ENZ_hPTPRB is one of one assay component(s) measured or calculated from the NVS_ENZ_hPTPRB assay. It is designed to make measurements of enzyme activity, a form of enzyme reporter, as detected with fluorescence intensity signals by Fluorescence and electrophoretic mobility shift technology.Data from the assay component NVS_ENZ_hPTPRB was analyzed into 1 assay endpoint. This assay endpoint, NVS_ENZ_hPTPRB, was analyzed in the positive analysis fitting direction relative to DMSO as the negative control and baseline of activity. Using a type of enzyme reporter, loss-of-signal activity can be used to understand changes in the enzymatic activity as they relate to the gene PTPRB. Furthermore, this assay endpoint can be referred to as a primary readout, because this assay has produced multiple assay endpoints where this one serves a enzymatic activity function. To generalize the intended target to other relatable targets, this assay endpoint is annotated to the phosphatase intended target family, where the subfamily is receptor tyrosine phosphatase.
(§2) Binding assays used specific radioligands (tritiated, iodinated) with non-radioactive competitive displacement ligands in agonist or antagonist protocols (as indicated) and various reference compounds and inhibitors to titrate specific binding to receptors and transporters. Most enzyme assays (CYPs, kinases, phosphatases, proteases, HDACs) used recombinant protein and specific substrates (fluorescence mostly, some colorimetric and radioactive) and inhibitors, followed by a biochemical separation of substrate and product. All assays for the biochemical HTS were initially run in duplicate at a single concentration (10 uM for CYP450 assays and 25 uM for all others). […] Each assay was run with positive and negative controls, and concurrent controls on every plate. The follow-up (secondary) screen tested active chemical-pairs in concentration series, as well as a few additional assays not tested in the primary screen, some selected negative inactives, and several cases re-run in the concentration series for confirmatory purposes.

The target in assay [3] is human Protein Tyrosine Phosphatase Receptor Type F (PTPRF), PTPRF (gene 5792) (UniProt P10586). Kind of assay: NVS_ENZ_hPTPRF: NovaScreen (NVS) Enzymatic Assay for human Protein Tyrosine Phosphatase Receptor Type F (PTPRF) (AID 2283213). The procedure, abridged:
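Cell-free fluorescence enzyme assay with recombinant protein and substrate; product separated by electrophoretic mobility shift. Read 1 h after dosing, single 25 uM duplicate screen, then concentration-response up to 50 uM; loss of signal vs DMSO.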

The target in assay [4] is human Protein Tyrosine Phosphatase Receptor Type M (PTPRM), PTPRM (gene 5797) (UniProt P28827). Kind of assay: NVS_ENZ_hPTPRM: NovaScreen (NVS) Enzymatic Assay for human Protein Tyrosine Phosphatase Receptor Type M (PTPRM) (AID 2283215). As to the method: as §1, with “NVS_ENZ_hPTPRM” for “NVS_ENZ_hPTPRB”, “1.33 hours” for “1 hour”, “plate.NVS_ENZ_hPTPRM” for “plate.NVS_ENZ_hPTPRB”, “NVS_ENZ_hPTPRM,” for “NVS_ENZ_hPTPRB,”, “PTPRM.” for “PTPRB.”
Sequence of human Protein Tyrosine Phosphatase Receptor Type M (PTPRM), PTPRM (gene 5797) (P28827 whole entry, looked up): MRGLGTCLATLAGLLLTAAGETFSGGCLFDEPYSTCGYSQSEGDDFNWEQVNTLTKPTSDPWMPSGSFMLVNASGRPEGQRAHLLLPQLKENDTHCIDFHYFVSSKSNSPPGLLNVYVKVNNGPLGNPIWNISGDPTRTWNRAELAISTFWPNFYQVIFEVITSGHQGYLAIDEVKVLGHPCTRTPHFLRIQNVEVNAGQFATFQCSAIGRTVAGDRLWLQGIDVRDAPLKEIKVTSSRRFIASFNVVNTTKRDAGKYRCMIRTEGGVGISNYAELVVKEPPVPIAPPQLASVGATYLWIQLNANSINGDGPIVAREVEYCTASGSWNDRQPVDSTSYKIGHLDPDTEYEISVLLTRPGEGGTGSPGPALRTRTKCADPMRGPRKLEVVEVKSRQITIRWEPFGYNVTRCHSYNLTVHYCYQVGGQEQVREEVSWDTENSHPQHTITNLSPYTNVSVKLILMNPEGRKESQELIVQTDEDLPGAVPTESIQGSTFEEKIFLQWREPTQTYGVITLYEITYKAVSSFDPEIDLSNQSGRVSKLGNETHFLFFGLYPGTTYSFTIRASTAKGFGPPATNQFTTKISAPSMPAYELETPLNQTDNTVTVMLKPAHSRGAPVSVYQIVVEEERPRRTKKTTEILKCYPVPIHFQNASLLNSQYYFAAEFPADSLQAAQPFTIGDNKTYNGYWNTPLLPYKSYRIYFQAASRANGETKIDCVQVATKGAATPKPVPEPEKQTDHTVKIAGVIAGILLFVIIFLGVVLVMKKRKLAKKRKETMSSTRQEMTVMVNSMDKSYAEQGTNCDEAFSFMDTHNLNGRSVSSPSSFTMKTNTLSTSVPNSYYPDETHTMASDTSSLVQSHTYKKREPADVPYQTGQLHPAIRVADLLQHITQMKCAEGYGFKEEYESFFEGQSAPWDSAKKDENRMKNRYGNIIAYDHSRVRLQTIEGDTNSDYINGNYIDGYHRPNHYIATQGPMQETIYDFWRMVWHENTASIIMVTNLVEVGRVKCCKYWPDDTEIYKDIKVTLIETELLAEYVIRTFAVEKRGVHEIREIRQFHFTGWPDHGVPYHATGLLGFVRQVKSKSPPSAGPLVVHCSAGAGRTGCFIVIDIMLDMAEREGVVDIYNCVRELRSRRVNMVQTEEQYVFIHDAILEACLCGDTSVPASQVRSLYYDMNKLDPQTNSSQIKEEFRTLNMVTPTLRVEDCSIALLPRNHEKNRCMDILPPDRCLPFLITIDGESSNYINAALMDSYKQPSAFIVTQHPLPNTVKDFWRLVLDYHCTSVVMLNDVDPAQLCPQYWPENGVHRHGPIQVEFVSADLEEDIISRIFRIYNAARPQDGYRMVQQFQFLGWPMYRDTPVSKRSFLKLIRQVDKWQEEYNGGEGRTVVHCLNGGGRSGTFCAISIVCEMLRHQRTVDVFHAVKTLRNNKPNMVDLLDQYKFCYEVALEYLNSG
as §2, with “The follow-up (secondary) screen tested active chemical-pairs in concentration series, as well as a few additional assays not tested in the primary screen, some selected negative inactives, and several cases re-run in the concentration series for confirmatory purposes.” left out

In assay [5] the target is human Raf-1 Proto-Oncogene, serine/threonine Kinase (RAF1), RAF1 (gene 5894) (UniProt P04049). Kind of assay: NVS_ENZ_hRAF1: NovaScreen (NVS) Enzymatic Assay for human Raf-1 Proto-Oncogene, serine/threonine Kinase (RAF1) (AID 2283216). The gist of the method: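 Cell-free recombinant kinase with specific fluorescent substrate, product separated by electrophoretic mobility shift; read 1 h after dosing. Primary screen at 25 uM in duplicate; hits then run in concentration-response up to 50 uM, fitted as loss of signal versus DMSO.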
Sequence of human Raf-1 Proto-Oncogene, serine/threonine Kinase (RAF1), RAF1 (gene 5894) (P04049 whole entry, looked up): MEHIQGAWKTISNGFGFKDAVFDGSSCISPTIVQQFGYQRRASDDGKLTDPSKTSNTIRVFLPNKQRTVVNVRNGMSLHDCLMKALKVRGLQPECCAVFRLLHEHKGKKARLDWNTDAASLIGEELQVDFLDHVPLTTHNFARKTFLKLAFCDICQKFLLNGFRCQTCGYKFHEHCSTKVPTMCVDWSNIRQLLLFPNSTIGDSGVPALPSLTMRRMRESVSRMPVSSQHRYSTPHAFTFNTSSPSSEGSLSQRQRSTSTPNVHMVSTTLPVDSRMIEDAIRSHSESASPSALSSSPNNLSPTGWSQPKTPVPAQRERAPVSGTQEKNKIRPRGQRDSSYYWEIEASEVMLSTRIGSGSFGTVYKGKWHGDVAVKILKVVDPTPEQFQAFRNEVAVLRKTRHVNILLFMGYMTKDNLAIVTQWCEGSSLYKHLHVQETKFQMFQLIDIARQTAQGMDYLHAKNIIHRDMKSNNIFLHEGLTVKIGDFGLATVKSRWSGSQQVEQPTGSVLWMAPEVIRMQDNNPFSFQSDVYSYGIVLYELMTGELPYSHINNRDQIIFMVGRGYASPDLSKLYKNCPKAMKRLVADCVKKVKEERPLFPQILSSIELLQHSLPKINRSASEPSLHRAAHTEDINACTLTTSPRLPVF

The target of assay [6] is human SRC Proto-Oncogene, Non-receptor Tyrosine Kinase (SRC), SRC (gene 6714) (UniProt P12931). The assay is described as follows: NVS_ENZ_hSRC: NovaScreen (NVS) Enzymatic Assay for human SRC Proto-Oncogene, Non-receptor Tyrosine Kinase (SRC) (AID 2283223). The gist of the method:
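Cell-free kinase activity assay with fluorescent substrate, product separated by electrophoretic mobility shift, read 1 h after dosing. Duplicate single point at 25 uM, then concentration-response up to 50 uM; loss of signal versus DMSO.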

Assay [7] deals with human Protein Tyrosine Phosphatase Non-receptor Type 6 (PTPN6), PTPN6 (gene 5777) (UniProt P29350). Kind of assay: NVS_ENZ_hPTPN6: NovaScreen (NVS) Enzymatic Assay for human Protein Tyrosine Phosphatase Non-receptor Type 6 (PTPN6) (AID 2283210). As to the method: NVS_ENZ_hPTPN6 is a biochemical, single-readout assay that uses extracted gene-proteins from SF9 in a cell-free assay. Measurements were taken 1.33 hours after chemical dosing in a 384-well plate.NVS_ENZ_hPTPN6 is one of one assay component(s) measured or calculated from the NVS_ENZ_hPTPN6 assay. It is designed to make measurements of enzyme activity, a form of enzyme reporter, as detected with fluorescence intensity signals by Fluorescence and electrophoretic mobility shift technology.Data from the assay component NVS_ENZ_hPTPN6 was analyzed into 1 assay endpoint. This assay endpoint, NVS_ENZ_hPTPN6, was analyzed in the positive analysis fitting direction relative to DMSO as the negative control and baseline of activity. Using a type of enzyme reporter, loss-of-signal activity can be used to understand changes in the enzymatic activity as they relate to the gene PTPN6. Furthermore, this assay endpoint can be referred to as a primary readout, because this assay has produced multiple assay endpoints where this one serves a enzymatic activity function. To generalize the intended target to other relatable targets, this assay endpoint is annotated to the phosphatase intended target family, where the subfamily is non-receptor tyrosine phosphatase. […]

Assay [8] has as its target human Rho Associated Coiled-coil Containing Protein Kinase 1 (ROCK1), ROCK1 (gene 6093) (UniProt Q13464). The assay is described as follows: NVS_ENZ_hROCK1: NovaScreen (NVS) Enzymatic Assay for human Rho Associated Coiled-coil Containing Protein Kinase 1 (ROCK1) (AID 2283214). The gist of the method: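 Cell-free recombinant human ROCK1 activity assay; fluorescent substrate and product separated by electrophoretic mobility shift, read 1 h after dosing. Screened in duplicate at 25 uM; loss of signal versus DMSO baseline scored as inhibition.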

Assay [9] has as its target human Sirtuin 2 (SIRT2), SIRT2 (gene 22933) (UniProt Q8IXJ6). Kind of assay: NVS_ENZ_hSIRT2: NovaScreen (NVS) Enzymatic Assay for human Sirtuin 2 (SIRT2) (AID 2283217). The procedure, abridged: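 Cell-free recombinant human SIRT2, fluorescent substrate with product separated by electrophoretic mobility shift, 1 hr. Screened in duplicate at 25 uM; hits rerun singly in concentration-response up to 50 uM, relative to DMSO.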

Assay [10] deals with human Sirtuin 1 (SIRT1), SIRT1 (gene 23411) (UniProt Q96EB6). Kind of assay: NVS_ENZ_hSIRT1: NovaScreen (NVS) Enzymatic Assay for human Sirtuin 1 (SIRT1) (AID 2283219). The procedure, abridged:
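Cell-free recombinant SIRT1 with a fluorescent substrate; substrate and product separated by electrophoretic mobility shift and read by fluorescence intensity, 1 h after dosing. Primary screen at 25 uM in duplicate; hits re-run in concentration-response up to 50 uM, relative to DMSO.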

The structures appear in SMILES notation. Results filed as inconclusive are left out. The source made the active and inactive calls. Rule for the calls: active = hit-call score of the fitted dose curve at least 0.9, where 1 is the maximum; inconclusive = response in the unintended direction; inactive = score below 0.9.

Sequence of human Protein Tyrosine Phosphatase Receptor Type C (PTPRC), PTPRC (gene 5788) (P08575 whole entry, looked up): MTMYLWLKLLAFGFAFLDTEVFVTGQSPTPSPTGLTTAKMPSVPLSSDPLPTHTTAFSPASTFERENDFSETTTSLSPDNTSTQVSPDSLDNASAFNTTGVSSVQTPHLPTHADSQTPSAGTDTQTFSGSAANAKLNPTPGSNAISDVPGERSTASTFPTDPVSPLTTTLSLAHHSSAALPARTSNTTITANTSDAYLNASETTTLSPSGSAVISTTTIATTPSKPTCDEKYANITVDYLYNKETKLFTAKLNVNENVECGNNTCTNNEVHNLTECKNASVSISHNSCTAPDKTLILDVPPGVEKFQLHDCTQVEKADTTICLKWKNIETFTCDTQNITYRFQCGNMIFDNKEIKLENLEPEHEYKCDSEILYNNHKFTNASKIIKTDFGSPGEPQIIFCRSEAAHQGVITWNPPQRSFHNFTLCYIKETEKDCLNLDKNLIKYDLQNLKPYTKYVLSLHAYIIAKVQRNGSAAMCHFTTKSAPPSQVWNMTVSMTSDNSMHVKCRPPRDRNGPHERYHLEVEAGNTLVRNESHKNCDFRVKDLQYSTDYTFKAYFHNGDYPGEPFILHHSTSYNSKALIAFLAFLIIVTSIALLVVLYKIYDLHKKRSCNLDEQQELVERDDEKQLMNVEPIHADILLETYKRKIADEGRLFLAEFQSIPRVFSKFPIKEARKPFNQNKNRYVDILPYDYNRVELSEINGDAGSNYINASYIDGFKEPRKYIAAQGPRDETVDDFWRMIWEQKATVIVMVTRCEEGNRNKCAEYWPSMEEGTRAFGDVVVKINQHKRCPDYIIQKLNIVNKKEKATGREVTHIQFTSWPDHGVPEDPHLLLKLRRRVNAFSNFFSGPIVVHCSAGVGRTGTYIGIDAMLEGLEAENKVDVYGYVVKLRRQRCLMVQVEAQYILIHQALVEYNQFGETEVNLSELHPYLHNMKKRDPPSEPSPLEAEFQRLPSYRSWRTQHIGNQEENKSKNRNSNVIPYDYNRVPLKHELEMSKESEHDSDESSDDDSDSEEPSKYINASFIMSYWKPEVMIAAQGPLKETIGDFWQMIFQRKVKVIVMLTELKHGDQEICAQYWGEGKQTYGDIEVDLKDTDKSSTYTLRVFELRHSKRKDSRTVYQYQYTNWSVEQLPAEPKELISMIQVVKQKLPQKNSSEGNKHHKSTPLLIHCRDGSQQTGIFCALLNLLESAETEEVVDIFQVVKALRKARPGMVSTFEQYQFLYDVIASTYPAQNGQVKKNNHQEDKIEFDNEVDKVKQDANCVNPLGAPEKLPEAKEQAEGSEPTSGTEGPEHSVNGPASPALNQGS
Sequence of human Sirtuin 1 (SIRT1), SIRT1 (gene 23411) (Q96EB6 whole entry, looked up): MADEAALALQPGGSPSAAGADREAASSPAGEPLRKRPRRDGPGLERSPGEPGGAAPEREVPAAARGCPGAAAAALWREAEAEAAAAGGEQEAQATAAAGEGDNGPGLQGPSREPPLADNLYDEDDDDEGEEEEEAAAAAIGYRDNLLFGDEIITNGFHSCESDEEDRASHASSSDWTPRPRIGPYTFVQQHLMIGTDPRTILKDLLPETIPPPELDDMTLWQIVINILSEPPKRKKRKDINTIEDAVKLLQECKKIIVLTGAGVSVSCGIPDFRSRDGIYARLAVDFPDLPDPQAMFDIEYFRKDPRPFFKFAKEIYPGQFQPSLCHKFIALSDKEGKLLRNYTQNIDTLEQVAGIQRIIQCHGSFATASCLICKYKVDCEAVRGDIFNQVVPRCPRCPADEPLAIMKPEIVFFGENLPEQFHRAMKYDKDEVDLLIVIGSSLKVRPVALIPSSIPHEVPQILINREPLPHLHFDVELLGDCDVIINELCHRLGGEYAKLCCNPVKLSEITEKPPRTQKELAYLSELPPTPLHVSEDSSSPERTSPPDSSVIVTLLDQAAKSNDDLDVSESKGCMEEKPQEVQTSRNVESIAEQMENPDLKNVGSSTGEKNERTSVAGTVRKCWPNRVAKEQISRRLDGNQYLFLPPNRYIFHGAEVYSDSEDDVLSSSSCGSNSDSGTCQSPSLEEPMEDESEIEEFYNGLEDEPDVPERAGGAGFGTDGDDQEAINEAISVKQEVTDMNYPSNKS
Sequence of human SRC Proto-Oncogene, Non-receptor Tyrosine Kinase (SRC), SRC (gene 6714) (P12931 whole entry, looked up): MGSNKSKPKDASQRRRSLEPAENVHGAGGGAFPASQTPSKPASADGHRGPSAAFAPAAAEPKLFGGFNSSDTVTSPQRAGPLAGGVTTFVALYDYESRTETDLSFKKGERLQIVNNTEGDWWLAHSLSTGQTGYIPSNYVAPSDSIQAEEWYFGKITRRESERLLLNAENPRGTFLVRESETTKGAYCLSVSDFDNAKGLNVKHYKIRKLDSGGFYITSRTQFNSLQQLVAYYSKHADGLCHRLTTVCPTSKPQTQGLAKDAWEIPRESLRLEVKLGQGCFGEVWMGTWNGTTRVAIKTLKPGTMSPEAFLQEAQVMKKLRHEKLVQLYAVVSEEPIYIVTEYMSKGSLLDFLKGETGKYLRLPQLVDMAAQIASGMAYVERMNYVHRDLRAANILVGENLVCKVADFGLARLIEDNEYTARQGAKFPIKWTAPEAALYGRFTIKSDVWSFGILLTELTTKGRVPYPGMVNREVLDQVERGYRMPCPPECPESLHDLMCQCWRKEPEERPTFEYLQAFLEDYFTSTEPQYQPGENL
Sequence of human Sirtuin 2 (SIRT2), SIRT2 (gene 22933) (Q8IXJ6 whole entry, looked up): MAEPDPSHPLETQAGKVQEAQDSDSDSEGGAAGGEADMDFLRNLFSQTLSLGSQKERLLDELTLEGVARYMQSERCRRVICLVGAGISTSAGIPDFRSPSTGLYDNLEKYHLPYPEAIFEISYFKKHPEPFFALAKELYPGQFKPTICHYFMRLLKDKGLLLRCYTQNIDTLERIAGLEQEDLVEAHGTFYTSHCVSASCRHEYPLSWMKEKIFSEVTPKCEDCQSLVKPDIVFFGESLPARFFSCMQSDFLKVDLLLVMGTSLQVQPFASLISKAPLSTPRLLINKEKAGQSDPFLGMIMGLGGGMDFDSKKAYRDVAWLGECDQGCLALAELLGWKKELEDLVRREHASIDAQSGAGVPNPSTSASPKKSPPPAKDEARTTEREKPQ

For `CN(C)C(=S)S`, the AC50 in [1] was 7.44 µM (active).

Consider `CC(C)O.CC(C)O.OCCN(CCO)CCO.OCCN(CCO)CCO.[Ti]`, for which the AC50 in assay [2] is 0.00229 µM (active); in [3], 3.38 µM (active); in assay [4] it was 0.119 µM (active); in assay [6], 0.00229 µM (active). For the same compound, the result in assay [5] was inactive.

`CCCCCCCCCCCCc1cccc(S(=O)(=O)O)c1`: the AC50 in assay [2] was 19.2 µM (active); in assay [1], 6.82 µM (active); in assay [4] it was 14.4 µM (active); in assay [5], 28.8 µM (active).

In the case of `O=C(CBr)c1ccc(O)cc1`, the compound was classed as inactive in [2].

On to `O=C(O)CC(O)(CC(=O)O)C(=O)O`, for which the compound was called inactive in [5].

Take `Oc1cc(Cl)c(Cl)cc1Cl`: the call in assay [7] and in [5] was inactive.

`O=C(N[C@H]1CN2CCC1CC2)c1ccc2c(c1)OCCO2`: the outcome in assay [5] was inactive.

Take `CCCCCCCCCCCCOS(=O)(=O)O`: the AC50 in assay [5] was 25 µM (active).

Take `COc1nn(C(=O)NS(=O)(=O)c2ccccc2OC(F)(F)F)c(=O)n1C`: the AC50 in assay [2] is 6.08 µM (active).

As for `N#Cc1cccnc1`, the result in [2], in assay [8], in assay [9] and in assay [6] was inactive.

In the case of `O=C1c2ccccc2C(=O)C1C(=O)C(c1ccccc1)c1ccc(Cl)cc1` (stereo unspecified), the concentration at half-maximal activity (AC50) in assay [2] was 14.7 µM (active).

On to `OCCN(CCO)CCO`, for which, in [10], the outcome was inactive.

As to `Clc1cccc(Cl)c1Cl`, the call in [3], in [4], in assay [5] and in assay [10] was inactive.

`O=C(O)C1(c2ccc3c(c2)OC[C@H](Cc2ccc(-c4ccccc4)cc2)[C@H]3O)CCCC1`: in assay [8], the outcome was inactive.

On to `COc1ccccc1N`, for which the AC50 in assay [7] is 22.6 µM (active); in assay [1] it was 17.5 µM (active); in [10] it was 25.4 µM (active).
